Source: PMC4552634, “A New Set of Chemical Starting Points with Plasmodium falciparum Transmission-Blocking Potential for Antimalarial Drug Discovery” (PLoS ONE, 2015)
Among all 13,000 compounds or so, about 3,200 (25%) showed an effect of 50% or more. The list shows a part of the results.

test system: P. falciparum stage V gametocytes; set-up: BacTiter-Glo ATP luminescence viability of purified stage V gametocytes in 384-well plates, per cent inhibition versus DMSO; conditions: 48 h, 5 µM; inhibitor

| SMILES | % Inhibition [%] |
| --- | --- |
| Cc1cc(=O)c2cc(-c3ccc(OC(F)(F)F)cc3)ccc2[nH]1 [TCMDC-137042] | 32.81 |
| Clc1cccc(C=NNc2ccnc3ccccc23)c1 [TCMDC-142057] | -48.21 |
| Cc1cccc2nc(-c3ccc(-c4cccc(CNCCNC(=O)c5ccnn5C)c4)s3)[nH]c12.O=C(O)C(F)(F)F [TCMDC-133015] | -0.5354 |
| Cc1cccc(OCC(=O)Nc2cccc(NC(=O)COc3cccc(C)c3)n2)c1 [TCMDC-123837] | 22.25 |
| N#Cc1ccnc(-c2ccc(CNC3CCN(CC4Cn5c(=O)ccc6ccc(F)c4c65)CC3)cc2)c1 (stereo not drawn) [TCMDC-134408] | -28.26 |
| CCOC(=O)c1c(SCc2cccc(F)c2F)[nH]c2ccccc2c1=O [TCMDC-141118] | 58.44 |
| CC(=O)Nc1cccc(C(=O)Nc2cccc(-c3ccc(-c4nc5cc(C(F)(F)F)ccc5[nH]4)s3)c2)c1 [TCMDC-132138] | 13.04 |
| CCN(CC)CCNc1ccnc2[nH]c3ccc(Cl)cc3c12 [TCMDC-131832] | 4.266 |
| CCCCN(CCCC)Cc1cc(N(C)c2ccc([N+](=O)[O-])cn2)ccc1O [TCMDC-137484] | -6.258 |
| Cc1c(-c2cccc(NC(=O)C(C)(C)Oc3ccc(Cl)cc3)c2)nc2ncccn12 [TCMDC-124460] | 51.92 |
| Nc1nc(N)c2c(Cc3ccccc3)cccc2n1 [TCMDC-137764] | -5.935 |
| CN1CCN(CCCCCNc2c3ccccc3nc3ccccc23)CC1 [TCMDC-137541] | 96.5 |
| O=C(/C=C/c1ccc(Cl)c(Cl)c1)N1CCC(CN2CCC(c3nc4ccccc4n3CCCO)CC2)CC1 [TCMDC-140312] | -4.21 |
| FC(F)(F)c1ccc2[nH]c(-c3ccc(-c4ccc(CNCc5cnn(-c6ccccc6)n5)cc4)cc3)nc2c1.O=C(O)C(F)(F)F [TCMDC-132970] | -15.1 |
| c1ccc([C@H]2CN3CCSC3=N2)cc1 [TCMDC-125847] | 1.326 |
| Cc1nnsc1C(=O)Nc1cccc(-c2csc(-c3nc4ccccc4[nH]3)c2)c1 [TCMDC-132394] | 19.6 |
| COCCNCc1ccc(-c2cccc(CNc3ccc(OC)cc3)c2)cc1 [TCMDC-140484] | -1.116 |
| COc1ccc2nccc([C@@H](O)CN3CCC(NC(=O)Cc4cc5ccccc5s4)CC3)c2c1 [TCMDC-141033] | -11.21 |
| NC(N)=NN=CC(=O)Nc1cccc(C(F)(F)F)c1 [TCMDC-137563] | 10.63 |
| CCc1c[nH]c2c(N3CCCC3=O)cc(C(=O)N[C@@H](Cc3ccccc3)[C@H](O)CNC3CCCCC3)cc12 [TCMDC-135024] | 43.33 |
| Fc1cccc(COc2ccc(Nc3ncnc4sc(C#Cc5ncc[nH]5)cc34)cc2Cl)c1 [TCMDC-135407] | -1.353 |
| COc1ccc2nccc([C@@H](O)CN3CCC(NC(=O)c4ccc(-c5ccccc5)s4)CC3)c2c1 [TCMDC-141106] | 10.46 |

| SMILES | % Inhibition [%] |
| --- | --- |
| COc1cc2nc(NCCc3ccccc3)nc(NCc3cnn(C)c3C)c2cc1OC [TCMDC-135459] | 100.1 |
| COc1ccc(Cl)cc1-c1nc(C(=O)NCCN2CCCCC2)c(C)s1 [TCMDC-133714] | 60.47 |
| CCOC(=O)c1c(C)n(-c2ccc(Cl)cc2)c2ccc(OC(=O)C=Cc3ccccc3)cc12 [TCMDC-125715] | -42.41 |
| CCc1c[nH]c2c(N3CCCC3=O)cc(C(=O)N[C@@H](Cc3ccccc3)[C@H](O)CNC(C)(C)CCCC(C)C)cc12 [TCMDC-135025] | 68.24 |
| CCc1c(C)nc(-n2nc(C)cc2NC(=O)C(CC)c2ccccc2)[nH]c1=O (stereo not drawn) [TCMDC-124935] | 27.05 |
| Cc1cnc(C(=O)Nc2ccc(-c3cccc(-c4nc5ccccc5[nH]4)c3)cc2)cn1 [TCMDC-137026] | -17.4 |
| O=C(Nc1cccc(CN2CCCN(Cc3ccc(O)cc3)CC2)c1)c1cc(F)cc(F)c1 [TCMDC-141881] | 2.179 |
| O=c1cc(NCCCNCc2cccc(OC(F)(F)C(F)F)c2)[nH]c2ccccc12 [TCMDC-139419] | -24.87 |
| CCCCCCN1CCCN(Cc2cccc(C(=O)Nc3ccc(C(C)(C)C)cc3)c2)CC1 [TCMDC-135993] | -6.517 |
| CCc1cccc(NC(=O)/C=C/c2ccc3c(c2)CN(C)CC3)c1 [TCMDC-139241] | 27.65 |
| CN(CCCc1c[nH]c2ccccc12)CC1CCN(C(=O)/C=C/c2ccc(Cl)c(Cl)c2)CC1 [TCMDC-140117] | 55.67 |
| CN1CCCN(Cc2cccc(-c3cccc(NC(=O)c4cccc(C#N)c4)c3)c2)CC1 [TCMDC-132661] | 20.56 |
| COc1ccc(CCNCCCCCCNCCc2ccc(Cl)c3ccccc23)cc1OC [TCMDC-131270] | 116.7 |
| O=C(Nc1ccc(-c2ccc(-c3nc4ccccc4[nH]3)s2)cc1)Nc1ccc(F)c(F)c1F [TCMDC-133236] | -3.503 |
| N=C(N)c1ccc(-c2cc3ccc(C(=N)N)cc3[nH]2)cc1 [TCMDC-123458] | 53.3 |
| CCCCCCNC(=O)C1Cc2c([nH]c3ccc(F)cc23)C2(CCN(Cc3ccccc3)CC2)N1 (stereo not drawn) [TCMDC-141303] | 21.59 |
| O=C1NC(c2ccccc2)C2(CCN(CC(O)COc3cccc4ncccc34)CC2)O1 (stereo not drawn) [TCMDC-136710] | -26.23 |
| Cn1ccnc1CNC(=O)c1ccc(-c2cccc(-c3nc4cc(C(F)(F)F)ccc4[nH]3)c2)cc1 [TCMDC-132357] | 7.087 |
| CC1(C)N=C(N)N=C(N)N1OCc1cccc(C#N)c1 [TCMDC-124037] | -12.77 |
| COc1ccccc1C1CC(c2ccccc2)=NN1C(=O)c1ccccc1 (stereo not drawn) [TCMDC-123702] | 28.29 |
| CC(C)Cn1c(Sc2ccc(C#N)c([N+](=O)[O-])c2)nnc1-c1cccs1 [TCMDC-135575] | 26.53 |
| O=C(Nc1ccc(Oc2ccccc2)cc1)N[C@H]1CCN(Cc2ccc(OCCCN3CCCCC3)cc2)C1 [TCMDC-141786] | 96.23 |

| SMILES | % Inhibition [%] |
| --- | --- |
| O=C(Nc1cccc(CN2CCN(Cc3ccc(O)cc3)CC2)c1)c1ccc(Cl)c(Cl)c1 [TCMDC-134619] | -11.77 |
| COc1cc(F)c2ncc(Cl)c([C@@H](O)CN3CCC(NCc4cc5c(cn4)OCCO5)CC3)c2c1 [TCMDC-135475] | 41.87 |
| FC(F)(F)c1ccc2nc(-c3ccc(-c4cccc(CNCc5ccccc5)c4)cc3)[nH]c2c1 [TCMDC-132704] | 67.94 |
| CC1CCC(C(C)C)C(OC(=O)CSc2nnc3c(n2)[nH]c2ccccc23)C1 (stereo not drawn) [TCMDC-124002] | 54.66 |
| COc1cc2nc(NCC3CCN(c4nc(N)c5cc(OC)c(OC)cc5n4)CC3)nc(N)c2cc1OC [TCMDC-138723] | 112.2 |
| CCc1cn2c3c(cc(C(=O)N[C@@H](Cc4cccc(Cl)c4)[C@H](O)CNC4CCOCC4)cc13)N(C)S(=O)(=O)CC2 [TCMDC-135650] | 67.17 |
| COc1ccc(CCNC(=O)c2cnc3c(c2)nc(-c2cnc(-c4ccccc4)[nH]2)n3CCc2cnc[nH]2)cc1 [TCMDC-139689] | -21.36 |
| Cc1cccc2nc(-c3ccc(-c4ccc(CNCCc5ccncc5)cc4)cc3)[nH]c12.O=C(O)C(F)(F)F [TCMDC-132855] | 4.84 |
| Cc1[nH]nc2ccc(-c3cc(OC[C@@H](N)Cc4ccccc4)cnc3-c3cc4ccccc4s3)cc12 [TCMDC-136352] | 16.97 |
| COc1cccc(-c2cc(C(=O)NC3CCC(N4CCC(c5ccccc5C)CC4)CC3)[nH]n2)c1 (stereo not drawn) [TCMDC-133532] | 73.16 |
| CCOC(=O)C(C(=O)OCC)c1nc(C)ns1 [TCMDC-131370] | 6.156 |
| CN(c1ccccc1C(=O)Nc1ccccc1Oc1ccccc1)S(=O)(=O)c1ccccc1 [TCMDC-125092] | -61.36 |
| CCOc1ccc(N2CCN(CCCCNC(=O)c3ccc(NC(=O)c4ccc(Cl)cc4)cc3)CC2)c(OCC)c1 [TCMDC-138243] | 4.088 |
| Nc1nc(N)c2c(ccc3nn(Cc4ccccc4)cc32)n1 [TCMDC-137757] | -1.825 |
| CCc1cc2c3c(N)nc(N)nc3ccc2n1C(C)(C)C [TCMDC-137306] | 29.54 |
| O=C(Nc1cccc(C(F)(F)F)c1)c1ccc(S(=O)(=O)NCC2CCN(CC3CCCCC3)CC2)cc1 [TCMDC-132776] | 87.8 |
| O=C(NC(CCCN1CCC(c2ccccc2)CC1)c1ccc(Cl)c(Cl)c1)c1cc(C(F)(F)F)cc(C(F)(F)F)c1 (stereo not drawn) [TCMDC-141900] | 23.85 |
| CN(Cc1ccccc1)C(=O)CCNS(=O)(=O)c1cc(Br)cnc1N [TCMDC-125445] | 18.91 |
| COc1ccc2nccc([C@@H](O)CN3CCC(NC(=O)c4ccc(OC)c(N)c4)CC3)c2c1 [TCMDC-140772] | 8.441 |
| Cc1cc(CN2CCN(CCOC(c3ccccc3)c3ccccc3)CC2)ccc1O [TCMDC-135695] | -7.709 |
| CC(C)CCNCc1c(O)ccc2ccccc12 [TCMDC-137596] | 6.02 |
| Clc1ccc2c(NCCc3ccccc3)ccnc2c1 [TCMDC-138551] | -1.928 |
